Test results reported in PubChem BioAssay.
For some assays here: Measured potencies and affinities stand elsewhere. The source made the active and inactive calls. Unless noted, how the calls were made is not given here.

Legend:
[1] = antimalarial activity against Dd2 strain (AID 2302;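 active means growth inhibition above 50% at the single 2 µM test dose, taken to imply half-maximal potency below 2 µM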;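 further: 0% = DMSO untreated growth and 100% = chloroquine plus artemisinin killed control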); conditions: P. falciparum Dd2 in RBCs, LDH growth readout, 72 h; at 2 µM; stronger effect = higher value
[2] = human hepatoma cell viability loss – ATP luminescence, cytotoxicity control for P. falciparum antimalarial project, primary screen (AID 2303;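 active means inhibition above 50%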;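 further: 0% = DMSO wells and 100% = digitonin-killed cells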); conditions: HepG2 viability, 24-48 h, at 10 µM, stronger effect = higher value
[3] = molecular target: L-lactate dehydrogenase (Plasmodium falciparum (isolate CDC / Honduras)) (UniProt Q27743); assay: PfLDH activity inhibition – cell lysate, 3D7 strain, counter-screen for P. falciparum growth inhibition project (AID 2304);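 further: 0% = vehicle and 100% = reference inhibitor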; conditions: P. falciparum 3D7 crude extract, LDH APAD/NBT absorbance; at 2 µM; stronger effect = higher value
[4] = inhibition of 3D7 malaria parasite growth – strain 3D7 (AID 2306);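 further: 0% = DMSO wells and 100% = chloroquine plus artemisinin control wells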; conditions: P. falciparum 3D7 erythrocytic growth, LDH absorbance, 72 h; at 2 µM; stronger effect = higher value
[5] = molecular target: Calcium-dependent protein kinase 1 (Plasmodium falciparum (isolate 3D7)) (UniProt P62344); assay: PfCDPK1 kinase inhibitors, biochemical, TCAMS library (AID 1159585; cut-off not given, nearly all actives have IC50 up to about 0.98 µM;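 further: inhibitors leave more ATP so luminescence rises with inhibition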); conditions: recombinant PfCDPK1, Kinase-Glo ATP depletion luminescence
[6] = molecular target: Plasmodium falciparum protein kinase 6 (PK6, PF3D7_1337100) (UniProt Q8IDW1); assay: PfPK6 kinase inhibitors, biochemical, TCAMS library (AID 1159586); conditions: recombinant PfPK6, Kinase-Glo ATP depletion luminescence
[7] = molecular target: Protein kinase 7 (PK7), Plasmodium falciparum 3D7 (PF3D7_0213400) (UniProt Q7YTF7); assay: inhibition of Plasmodium PK7 catalytic activity – biochemical, TCAMS antimalarial set, Kinase-Glo luminescence (AID 1159587); conditions: recombinant PfPK7, Kinase-Glo ATP depletion luminescence
[8] = molecular target: Calcium-dependent protein kinase 4 (Plasmodium falciparum (isolate 3D7)) (UniProt Q8IBS5); assay: PfCDPK4 kinase inhibitors, biochemical, TCAMS library (AID 1159588; cut-off not given, nearly all actives have IC50 up to about 0.91 µM); conditions: recombinant PfCDPK4, Kinase-Glo ATP depletion luminescence
Chain of Calcium-dependent protein kinase 4 (Plasmodium falciparum (isolate 3D7)) (Q8IBS5 whole entry, looked up): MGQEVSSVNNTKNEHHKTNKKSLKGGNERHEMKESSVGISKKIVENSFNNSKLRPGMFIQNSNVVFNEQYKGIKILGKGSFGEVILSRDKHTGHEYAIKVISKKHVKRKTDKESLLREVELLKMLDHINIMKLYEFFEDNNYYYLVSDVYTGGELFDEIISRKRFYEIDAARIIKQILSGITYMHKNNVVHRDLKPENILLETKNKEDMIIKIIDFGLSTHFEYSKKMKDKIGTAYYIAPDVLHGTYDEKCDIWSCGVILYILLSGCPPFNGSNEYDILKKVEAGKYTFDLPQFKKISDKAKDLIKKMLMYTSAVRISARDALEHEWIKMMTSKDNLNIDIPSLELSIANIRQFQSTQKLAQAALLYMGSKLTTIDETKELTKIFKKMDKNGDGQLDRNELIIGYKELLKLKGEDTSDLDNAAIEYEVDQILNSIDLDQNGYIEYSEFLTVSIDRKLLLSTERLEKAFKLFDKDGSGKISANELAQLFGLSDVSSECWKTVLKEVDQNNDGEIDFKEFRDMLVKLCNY

Chain of Calcium-dependent protein kinase 1 (Plasmodium falciparum (isolate 3D7)) (P62344 whole entry, looked up): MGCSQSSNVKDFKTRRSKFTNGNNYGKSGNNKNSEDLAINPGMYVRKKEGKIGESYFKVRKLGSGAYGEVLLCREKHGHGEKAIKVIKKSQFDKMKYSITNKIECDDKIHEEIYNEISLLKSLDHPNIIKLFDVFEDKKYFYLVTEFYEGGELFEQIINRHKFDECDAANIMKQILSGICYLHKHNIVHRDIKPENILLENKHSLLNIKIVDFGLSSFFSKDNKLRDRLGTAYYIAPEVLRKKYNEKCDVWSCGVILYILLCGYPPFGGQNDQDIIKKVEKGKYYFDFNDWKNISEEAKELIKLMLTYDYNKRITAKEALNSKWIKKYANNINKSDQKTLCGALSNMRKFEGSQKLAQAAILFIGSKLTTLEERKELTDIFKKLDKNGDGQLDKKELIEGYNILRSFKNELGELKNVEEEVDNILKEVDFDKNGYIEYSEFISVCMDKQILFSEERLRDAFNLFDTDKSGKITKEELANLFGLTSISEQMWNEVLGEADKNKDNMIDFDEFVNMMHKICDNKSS
Chain of Protein kinase 7 (PK7), Plasmodium falciparum 3D7 (PF3D7_0213400) (Q7YTF7 1-343): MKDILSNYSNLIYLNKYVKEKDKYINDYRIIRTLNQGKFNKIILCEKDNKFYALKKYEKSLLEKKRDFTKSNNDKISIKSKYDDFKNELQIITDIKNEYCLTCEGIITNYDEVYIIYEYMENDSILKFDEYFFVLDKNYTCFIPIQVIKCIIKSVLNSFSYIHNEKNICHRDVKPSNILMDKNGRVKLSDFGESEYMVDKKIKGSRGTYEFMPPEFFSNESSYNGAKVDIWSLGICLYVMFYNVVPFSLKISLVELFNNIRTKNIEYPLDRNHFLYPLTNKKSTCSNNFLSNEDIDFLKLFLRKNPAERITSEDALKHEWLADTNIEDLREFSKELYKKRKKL
Chain of L-lactate dehydrogenase (Plasmodium falciparum (isolate CDC / Honduras)) (Q27743 whole entry, looked up): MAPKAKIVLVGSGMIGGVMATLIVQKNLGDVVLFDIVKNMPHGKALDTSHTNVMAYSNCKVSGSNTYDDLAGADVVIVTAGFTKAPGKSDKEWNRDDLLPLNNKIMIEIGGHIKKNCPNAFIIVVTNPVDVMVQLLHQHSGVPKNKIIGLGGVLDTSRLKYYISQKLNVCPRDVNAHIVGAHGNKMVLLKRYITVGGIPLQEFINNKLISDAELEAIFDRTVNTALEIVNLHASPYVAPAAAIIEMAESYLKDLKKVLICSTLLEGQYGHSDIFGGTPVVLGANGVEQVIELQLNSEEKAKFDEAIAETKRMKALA
Chain of Plasmodium falciparum protein kinase 6 (PK6, PF3D7_1337100) (Q8IDW1 1-305): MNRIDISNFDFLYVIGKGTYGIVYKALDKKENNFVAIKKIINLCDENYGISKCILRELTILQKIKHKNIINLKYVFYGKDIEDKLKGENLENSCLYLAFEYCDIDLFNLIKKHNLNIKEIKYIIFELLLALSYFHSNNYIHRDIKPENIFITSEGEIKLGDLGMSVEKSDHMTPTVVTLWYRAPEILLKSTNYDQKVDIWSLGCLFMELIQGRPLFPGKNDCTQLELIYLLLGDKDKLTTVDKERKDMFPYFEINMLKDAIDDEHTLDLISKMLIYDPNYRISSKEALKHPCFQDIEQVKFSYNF

COc1ccc(CNCc2cccc(-c3csc(-c4nc5ccccc5[nH]4)c3)c2)cc1
active: growth inhibition [4] 100%
inactive: growth inhibition [1] 22% | inhibition [2] 17% | inhibition [3] -1% | outcome [5] | outcome [6] | outcome [7] | outcome [8]

O=C(Nc1ccc(-c2cccc(-c3nc4ccccc4[nH]3)c2)cc1)Nc1ccc2c(c1)OCO2
active: growth inhibition [1] 65% | inhibition [2] 55% | growth inhibition [4] 102%
inactive: inhibition [3] 0% | outcome [5] | outcome [6] | outcome [7] | outcome [8]

Nc1nc(-c2ccc3c(Nc4ccc(F)c(Cl)c4)ccnc3c2)cs1
inactive: inhibition [2] 13% | inhibition [3] 0% | outcome [5] | outcome [6] | outcome [7] | outcome [8]
active: growth inhibition [1] 88% | growth inhibition [4] 100%

CCOC(=O)c1ccc(NC(=O)N[C@H]2CCN(CCCCCNC(=O)/C=C/c3ccc(Cl)c(Cl)c3)C2)cc1
active: growth inhibition [4] 98%
inactive: growth inhibition [1] 1% | inhibition [2] 21% | inhibition [3] -4% | outcome [5] | outcome [6] | outcome [7] | outcome [8]

O=C(Cn1c(CCc2cccc(F)c2F)nc(=O)c2ccccc21)N(CCCN1CCCC1)Cc1ccc(-c2ccc(C(F)(F)F)cc2)cc1
active: growth inhibition [1] 80% | inhibition [2] 54% | growth inhibition [4] 101%
inactive: inhibition [3] 4% | outcome [5] | outcome [6] | outcome [7] | outcome [8]

C#CCOc1ccc(N2C(N)=NC(N)=NC2(C)C)cc1
active: growth inhibition [4] 94%
inactive: growth inhibition [1] -3% | inhibition [2] 43% | inhibition [3] 6% | outcome [5] | outcome [6] | outcome [7] | outcome [8]

CS(=O)(=O)c1ccc(Nc2ncc(-c3ccc(S(C)(=O)=O)cc3)c(OCC(F)(F)F)n2)cc1
active: growth inhibition [1] 98% | growth inhibition [4] 97%
inactive: inhibition [2] -7% | inhibition [3] -3% | outcome [5] | outcome [6] | outcome [7] | outcome [8]

c1cncc(CCNCc2ccc(-c3ccc(-c4nc5ccccc5[nH]4)s3)cc2)c1
inactive: inhibition [2] 35% | inhibition [3] -3% | outcome [5] | outcome [6] | outcome [7] | outcome [8]
active: growth inhibition [1] 99% | growth inhibition [4] 101%

O=C(NCCCCN1CCC(c2ccc3ccccc3c2O)CC1)c1ccc(NC(=O)c2ccc(Cl)cc2)cc1
inactive: inhibition [2] 34% | inhibition [3] 3% | outcome [5] | outcome [6] | outcome [7] | outcome [8]
active: growth inhibition [1] 89% | growth inhibition [4] 101%

O=C(Nc1ccc(OC2CCN(Cc3ccc(F)cc3)CC2)c(Cl)c1)c1ccoc1
active: growth inhibition [1] 90% | growth inhibition [4] 89%
inactive: inhibition [2] -2% | inhibition [3] 2% | outcome [5] | outcome [6] | outcome [7] | outcome [8]

Clc1ccc(-c2cc(-c3csc(NCCN4CCCCC4)n3)on2)cc1
active: inhibition [2] 81% | growth inhibition [4] 91%
inactive: growth inhibition [1] 30% | inhibition [3] -9% | outcome [5] | outcome [6] | outcome [7] | outcome [8]

O=C(Nc1cccc(-c2cccc(CN3CCCC3)c2)c1)c1ccc(Cl)cc1
active: inhibition [2] 50% | growth inhibition [4] 93%
inactive: growth inhibition [1] 32% | inhibition [3] 0% | outcome [5] | outcome [6] | outcome [7] | outcome [8]

COc1cc2nc(NCCc3ccccc3)nc(NCCc3ccccc3)c2cc1OC
inactive: inhibition [3] 2% | outcome [5] | outcome [6] | outcome [7] | outcome [8]
active: growth inhibition [1] 100% | inhibition [2] 99% | growth inhibition [4] 101%

CC(=O)Nc1cccc(C(=O)Nc2ccc(-c3cccc(-c4nc5c(C)cccc5[nH]4)c3)cc2)c1
active: growth inhibition [1] 50% | inhibition [2] 86% | growth inhibition [4] 100%
inactive: inhibition [3] -4% | outcome [5] | outcome [6] | outcome [7] | outcome [8]

CC(=O)Nc1ccc(OCCCCN(Cc2ccccc2C(F)(F)F)c2ccc(C(F)(F)F)c(C#N)c2)c(Cl)c1
inactive: inhibition [2] 14% | inhibition [3] -1% | outcome [5] | outcome [6] | outcome [7] | outcome [8]
active: growth inhibition [1] 96% | growth inhibition [4] 96%

c1ccc(CNCCn2c(-c3ccc4c(c3)CCO4)nc3c(N4CCCC4)cccc32)cc1
inactive: inhibition [2] 9% | inhibition [3] -4% | outcome [5] | outcome [6] | outcome [7] | outcome [8]
active: growth inhibition [1] 85% | growth inhibition [4] 82%

O=C(NCc1cccs1)[C@H](Cc1ccccc1)Nc1ccnc(NCC2CCCCC2)n1
active: growth inhibition [1] 67% | growth inhibition [4] 83%
inactive: inhibition [2] 5% | inhibition [3] -2% | outcome [5] | outcome [6] | outcome [7] | outcome [8]

Cc1cc(F)ccc1[C@H]1CNCCN1C(=O)N(C)C(C)(C)c1cc(C(F)(F)F)cc(C(F)(F)F)c1
active: growth inhibition [1] 100% | growth inhibition [4] 101%
inactive: inhibition [2] 24% | inhibition [3] -4% | outcome [5] | outcome [6] | outcome [7] | outcome [8]

CN1CCN(c2cc3c(cc2Br)CCN3C(=O)Nc2ccc(-c3cnc4ccccc4c3)cc2)CC1
inactive: inhibition [3] 3% | outcome [5] | outcome [6] | outcome [7] | outcome [8]
active: growth inhibition [1] 79% | inhibition [2] 100% | growth inhibition [4] 99%

CN(CCCNCc1cccc2ccccc12)CCCNCc1cccc2ccccc12
active: growth inhibition [1] 94% | inhibition [2] 93% | growth inhibition [4] 100%
inactive: inhibition [3] -3% | outcome [5] | outcome [6] | outcome [7] | outcome [8]

Cc1[nH]c(C)c(-c2ccc(Nc3ccc(C(F)(F)F)cn3)cc2)c(=O)c1Br
inactive: inhibition [2] 30% | inhibition [3] -2% | outcome [5] | outcome [6] | outcome [7] | outcome [8]
active: growth inhibition [1] 98% | growth inhibition [4] 99%

CCCN(CCC)CCCNc1ccc(C(=O)Nc2ccc(C)c(F)c2)cc1[N+](=O)[O-]
inactive: inhibition [2] 33% | inhibition [3] 3% | outcome [5] | outcome [6] | outcome [7] | outcome [8]
active: growth inhibition [1] 94% | growth inhibition [4] 100%

COc1ccc(Cl)cc1NC(=O)C(C)Nc1ccc(-c2ccccc2)cc1 (stereo not given)
active: growth inhibition [1] 89% | growth inhibition [4] 91%
inactive: inhibition [2] -1% | inhibition [3] -1% | outcome [5] | outcome [6] | outcome [7] | outcome [8]

COc1ccc2c(=O)c(C3CCC(c4ccc(Cl)cc4)CC3)c(C)[nH]c2c1 (stereo not given)
inactive: inhibition [2] 2% | inhibition [3] 1% | outcome [5] | outcome [6] | outcome [7] | outcome [8]
active: growth inhibition [1] 84% | growth inhibition [4] 97%

CCCC(=O)c1cnc2c(OCCCc3cnc[nH]3)cccc2c1Nc1c(C)cccc1C
inactive: growth inhibition [1] 14% | inhibition [2] 20% | inhibition [3] 3% | outcome [5] | outcome [6] | outcome [7] | outcome [8]
active: growth inhibition [4] 98%

CCCCOc1ccc(N2C(N)=NC(N)=NC2(C)C)cc1
active: growth inhibition [4] 97%
inactive: growth inhibition [1] 3% | inhibition [2] 16% | inhibition [3] 6% | outcome [5] | outcome [6] | outcome [7] | outcome [8]

CCN(CC)CCCNc1c2ccccc2nc2ccccc12
inactive: growth inhibition [1] 0% | inhibition [2] 17% | inhibition [3] -1% | outcome [5] | outcome [6] | outcome [7] | outcome [8]
active: growth inhibition [4] 100%

O=C(Nc1cccc(C(F)(F)F)c1)NC1CCN(c2ccnc3cc(Cl)ccc23)CC1
active: growth inhibition [4] 101%
inactive: growth inhibition [1] 47% | inhibition [2] 13% | inhibition [3] -2% | outcome [5] | outcome [6] | outcome [7] | outcome [8]

O=C(CCC1CCCC1)N(Cc1ccc(-c2ccc(CNCCc3ccccc3)cc2)cc1)C1CCCNC1 (stereo not given)
inactive: inhibition [3] -2% | outcome [5] | outcome [6] | outcome [7] | outcome [8]
active: growth inhibition [1] 71% | inhibition [2] 99% | growth inhibition [4] 90%

COc1cc(C2=NN(S(=O)(=O)c3c(Cl)cc(Cl)cc3Cl)CCCC2)ccc1Cl
active: growth inhibition [1] 97% | growth inhibition [4] 98%
inactive: inhibition [2] 3% | inhibition [3] -1% | outcome [5] | outcome [6] | outcome [7] | outcome [8]

OC(CNCc1ccccc1)c1cc(OCc2ccccc2)cc(OCc2ccccc2)c1 (stereo not given)
inactive: inhibition [2] -14% | inhibition [3] 3% | outcome [5] | outcome [6] | outcome [7] | outcome [8]
active: growth inhibition [1] 76% | growth inhibition [4] 98%

COc1ccc(C(=O)CCC(=O)N(Cc2ccc(-c3ccc(CNCCc4ccc(S(C)(=O)=O)cc4)cn3)cc2)Cc2ccc3c(c2)OCO3)cc1F
active: growth inhibition [4] 95%
inactive: growth inhibition [1] 41% | inhibition [2] 13% | inhibition [3] 3% | outcome [5] | outcome [6] | outcome [7] | outcome [8]

Cn1nc(-c2ccc(NC(=O)Nc3cc(C(F)(F)F)cc(C(F)(F)F)c3)c(F)c2)c2cnc(NCCN3CCOCC3)nc21
inactive: growth inhibition [1] 37% | inhibition [2] 43% | inhibition [3] -6% | outcome [5] | outcome [6] | outcome [7] | outcome [8]
active: growth inhibition [4] 94%

COc1ccc(CNCc2ccc(-c3ccc(-c4nc5c(C)cccc5[nH]4)cc3)cc2)cc1
active: growth inhibition [1] 97% | inhibition [2] 53% | growth inhibition [4] 101%
inactive: inhibition [3] 2% | outcome [5] | outcome [6] | outcome [7] | outcome [8]

COc1ccc(C(c2ccc(N(C)C)cc2)c2ccc(N(C)C)cc2)cc1
active: growth inhibition [1] 99% | inhibition [2] 72% | growth inhibition [4] 101%
inactive: inhibition [3] 1% | outcome [5] | outcome [6] | outcome [7] | outcome [8]

c1ccc(-c2cc(NCCNc3cc(-c4ccccc4)nc4ccccc34)c3ccccc3n2)cc1
active: growth inhibition [4] 99%
inactive: growth inhibition [1] 11% | inhibition [2] -2% | inhibition [3] 0% | outcome [5] | outcome [6] | outcome [7] | outcome [8]

Cc1cccc(CCCNC(=O)CN(c2cccc(C(F)(F)F)c2)S(=O)(=O)c2ccc(C(F)(F)F)cc2)c1
active: growth inhibition [1] 94% | growth inhibition [4] 96%
inactive: inhibition [2] 9% | inhibition [3] 5% | outcome [5] | outcome [6] | outcome [7] | outcome [8]

COc1cccc(CCNCCCCCCNCCc2ccc(Cl)cc2)c1
inactive: growth inhibition [1] 3% | inhibition [2] 32% | inhibition [3] -1% | outcome [5] | outcome [6] | outcome [7] | outcome [8]
active: growth inhibition [4] 100%

COc1ccc2ccc(F)c(CC(=O)N3CCOC(CNCc4cccc(-c5ccsc5)n4)C3)c2n1 (stereo not given)
inactive: growth inhibition [1] 1% | inhibition [2] 1% | inhibition [3] 3% | outcome [5] | outcome [6] | outcome [7] | outcome [8]
active: growth inhibition [4] 92%

Oc1c(Br)cc2oc3c(c2c1CNCc1ccccc1)CCCC3
inactive: inhibition [2] -19% | inhibition [3] 0% | outcome [5] | outcome [6] | outcome [7] | outcome [8]
active: growth inhibition [1] 74% | growth inhibition [4] 99%
